According to PMC4336329 (PLoS ONE, 2015):
The campaign covered roughly 310,000 compounds. About 14,000 (4.5%) showed an effect of 50% or more. Effects have a minus sign here. Only a selection was taken, and strong results are over-represented in it overall.

Biological target: human ether-à-go-go-related gene (hERG) potassium channel (human, UniProt Q12809)
Assay: primary screen, population patch clamp on CHO cells stably expressing hERG; higher = less effect of the substance
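Note: peak tail current of the secondary pulse compared with the same well before compound.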

Chain of human ether-à-go-go-related gene (hERG) potassium channel (Q12809 whole entry, looked up): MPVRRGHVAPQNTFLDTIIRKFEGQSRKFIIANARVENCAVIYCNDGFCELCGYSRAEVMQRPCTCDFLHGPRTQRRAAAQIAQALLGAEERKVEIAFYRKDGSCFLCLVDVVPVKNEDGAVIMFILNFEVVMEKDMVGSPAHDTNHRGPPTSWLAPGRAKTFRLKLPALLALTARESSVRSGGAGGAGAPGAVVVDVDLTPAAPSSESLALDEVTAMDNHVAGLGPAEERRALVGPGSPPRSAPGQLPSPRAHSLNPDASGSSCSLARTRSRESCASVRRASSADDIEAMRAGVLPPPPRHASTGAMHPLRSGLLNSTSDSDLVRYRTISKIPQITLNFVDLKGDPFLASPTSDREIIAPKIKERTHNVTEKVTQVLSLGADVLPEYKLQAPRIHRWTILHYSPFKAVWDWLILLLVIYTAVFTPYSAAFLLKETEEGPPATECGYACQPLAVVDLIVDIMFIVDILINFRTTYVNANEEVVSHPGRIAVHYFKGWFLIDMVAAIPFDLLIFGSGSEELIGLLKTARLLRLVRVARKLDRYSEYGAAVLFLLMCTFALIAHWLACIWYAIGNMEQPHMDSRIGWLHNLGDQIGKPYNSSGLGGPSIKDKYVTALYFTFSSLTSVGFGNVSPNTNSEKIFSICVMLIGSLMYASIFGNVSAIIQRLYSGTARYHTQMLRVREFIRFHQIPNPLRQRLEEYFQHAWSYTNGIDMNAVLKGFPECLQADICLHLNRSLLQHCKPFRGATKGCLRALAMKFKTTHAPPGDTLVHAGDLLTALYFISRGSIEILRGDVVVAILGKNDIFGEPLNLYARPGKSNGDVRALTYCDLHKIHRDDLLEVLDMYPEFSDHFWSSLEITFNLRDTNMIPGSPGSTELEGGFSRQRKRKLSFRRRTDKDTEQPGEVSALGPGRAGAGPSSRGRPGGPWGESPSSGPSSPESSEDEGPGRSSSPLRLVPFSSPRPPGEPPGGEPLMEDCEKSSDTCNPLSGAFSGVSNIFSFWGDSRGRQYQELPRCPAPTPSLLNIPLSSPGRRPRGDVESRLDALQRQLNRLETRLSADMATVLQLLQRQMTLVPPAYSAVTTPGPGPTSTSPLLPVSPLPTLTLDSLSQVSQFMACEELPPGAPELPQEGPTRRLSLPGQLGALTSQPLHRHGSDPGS

Row | Compound | hERG current change (%, negative = inhibition) at 10uM [%]
1 | Cc1cc(-n2cnnn2)cc(C)c1S(=O)(=O)NCCOc1ccccc1 | -38.5
2 | Cc1ccc(OCC(=O)NNC(=O)C2CCN(c3ncnc4sc(C)c(C)c34)CC2)cc1 | -50.7
3 | O=C(O)c1ccccc1SCC(=O)N1CCCCC1 | 15.2
4 | CC(Oc1ccc(C#N)cc1)C(=O)NC1CCCC1 (stereo not drawn) | -12.9
5 | O=c1c2cc(NC(=S)N3CCCC3)ccc2nc2n1CCCCC2 | -28
6 | CCOC(=O)c1ccc(NC(=O)CSc2nc(=O)n3cccc(C)c3n2)cc1 | -21.9
7 | COc1ccc(OC)c(NC(=O)C2CCN(C(=O)C3CC(=O)N(c4ccc(C)cc4)C3)CC2)c1 (stereo not drawn) | -37.7
8 | COc1ccc(CNC(=O)C(C)n2nc(C)c3c(C)n(-c4ccc(C)cc4)nc3c2=O)cc1 (stereo not drawn) | -50.1
9 | Cn1cc(CNCCCn2ncc3ccccc32)c(-c2ccccc2F)n1 | -36.3
10 | COc1ccccc1N1CCN(CCCCNC(=O)c2ccc3ccccc3c2)CC1.Cl | -79.6
11 | O=C(N[C@@H]1CCC(=O)N(CC[C@H](Sc2ccc(Br)cc2)c2ccccc2)CC1)OCc1ccccc1 | 0.417
12 | Cc1ccc2c(c1)C(c1ccc(F)cc1)N(C(=O)c1cc3ccccc3oc1=O)CC(=O)N2 (stereo not drawn) | -55
13 | Nc1c(C(=O)NCc2ccco2)nnn1-c1ccccc1 | 2.52
14 | CC[n+]1c(SC)ccc2cc(OC)ccc21.[O-][Cl+3]([O-])([O-])[O-] | -10.6
15 | O=C1NC(=O)C(CCc2ccncc2)(C2CCCCC2)C(=O)N1 | 5.77
16 | Cc1ccccc1C(=O)NNc1ccc([N+](=O)[O-])cc1 | -17.3
17 | COc1ccc(N2CCN(C(=O)c3cc(C)oc3C)CC2)cc1 | 12.7
18 | O=C(NCc1ccco1)c1cc(-c2cccnc2)nc2ccccc12 | -52.6
19 | O=C(/C=C/c1cccc([N+](=O)[O-])c1)N1CCN(C(=O)c2ccco2)CC1 | -64.8
20 | C=CCn1c(N/N=C/c2ccc(O)cc2)nc2ccccc2c1=O | -17.9
21 | Cc1ccc(/C=C(\NC(=O)c2ccccc2)C(=O)NC2CCN(Cc3ccccc3)CC2)o1 | -55.5
22 | CCOc1ccc(N2CC(C(=O)Nc3nnc(Cc4ccccc4)s3)CC2=O)cc1 (stereo not drawn) | 4.73

Row | Compound | hERG current change (%, negative = inhibition) at 10uM [%]
23 | COc1ccc(NC(=O)CSc2nnc(-c3ccoc3C)n2CC2CCCO2)cc1 (stereo not drawn) | -5.04
24 | O=C(Nc1ccc(C2=NCCN2)cc1)c1ccc(C(=O)Nc2ccc(C3=NCCN3)cc2)c([N+](=O)[O-])c1 | 20.1
25 | CCOc1ccc(NC(=O)CN(C)C(=O)CCCc2c[nH]c3ccccc23)cc1OCC | -3.25
26 | c1ccc2[nH]c(NCCCN3CCOCC3)nc2c1 | -6.61
27 | COc1ccc(N2CCN(CC(O)COc3ccc(C)c(C)c3)CC2)cc1.Cl (stereo not drawn) | -43.7
28 | O=C(NCc1ccc(Cl)cc1)C(=O)NCC1OCCN1S(=O)(=O)c1ccc2c(c1)OCCO2 (stereo not drawn) | -7.02
29 | O=C(c1ccco1)N1CCN(c2ncccn2)CC1 | -18.2
30 | COc1ccc(C(=O)N2CCCC2=O)cc1 | 17
31 | CC[C@H]1CN(C)CCc2c([nH]c3ccccc23)C(=O)C[C@@H]1/C(=C\OC)C(=O)OC | -69.5
32 | COc1ccc(CCN(C)C(=O)c2cc(-c3ccccc3)nc3ccccc23)cc1OC | -4.79
33 | COc1ccc(N2CCN(C(=O)C(OC(C)=O)c3ccccc3)CC2)cc1 (stereo not drawn) | -0.89
34 | CCN1C(=O)/C(=C2/C=Cc3cc(C)ccc3N2CC)N(C)C1=S | -54.8
35 | O=C(Cc1ccc(Cl)cc1)N/N=C/c1ccncc1 | -27.3
36 | COC(=O)c1sccc1-n1cccc1C(=O)N1CCOCC1 | -44.5
37 | O=C(/C=C/c1ccc([N+](=O)[O-])cc1)NCc1cccnc1 | -42.7
38 | O=C(COc1ccccc1Br)N1CCN(C(=O)c2ccco2)CC1 | -31.3
39 | CCCN(CCC)C1Sc2ccc(C(=O)OC)cc2NC1=O (stereo not drawn) | -9.31
40 | COc1ccc(-c2cc(C)no2)cc1S(=O)(=O)NCC1CCN(Cc2cc(C)ccc2C)CC1 | -72
41 | Cc1c(CCOC(=O)c2cc([N+](=O)[O-])cc([N+](=O)[O-])c2)sc[n+]1CC(=O)c1ccc(Br)cc1.[Br-] | -40.7
42 | COc1cccc(CNC(=O)CCC2CCCN(Cc3cc(Cl)ccc3O)C2)c1 (stereo not drawn) | -60.6
43 | COc1ccc(CN(C)CC(=O)Nc2ccccc2C(=O)NC2CC2)cc1OC | -21.7
44 | Cc1ccc(CSCCNC(=O)CN(c2cc(C)ccc2C)S(C)(=O)=O)cc1 | -23.5

Row | Compound | hERG current change (%, negative = inhibition) at 10uM [%]
45 | CCOc1ccc(OCCCC(=O)Nc2nc3ccccc3[nH]2)cc1 | 12
46 | O=C(NCCc1ccccc1)C1CCN(C(=O)Nc2ccccc2)CC1 | 8.37
47 | N=c1c(S(=O)(=O)c2ccc(Br)cc2)cc2c(=O)n3ccccc3nc2n1C1CCCCC1 | 22.8
48 | COC(=O)c1[nH]c2ccc(C)cc2c1NC(=O)C(C)N1CCN(C2CCCCC2)CC1 (stereo not drawn) | -77
49 | Cc1ccc(C(=O)Nc2ccc(C)c(S(=O)(=O)Nc3ccccc3Cl)c2)s1 | -6.43
50 | COc1cc(OC)c(NC(=O)CCNC(=O)Cn2ccc3ccccc3c2=O)cc1Cl | 7.45
51 | COc1ccc2oc(C)c(C(=O)c3ccccc3)c2c1 | -7.34
52 | COc1ccc(NC(=O)CSc2nnc(NC(=O)C3CCC3)s2)c(OC)c1 | 12.6
53 | CCc1ccc(-c2csc3ncn(Cc4ccc(C(=O)O)cc4)c(=O)c23)cc1 | 4.9
54 | CCCCn1c(O)c(C(C)=NCCc2c[nH]c3ccccc23)c(=O)[nH]c1=O | -16
55 | Cc1ncc(C[n+]2csc(CCOC(=O)CC34CC5CC(CC(C5)C3)C4)c2C)c(N)n1.Cl.[Cl-] | -4.79
56 | Cn1cc(CN2CCC(n3nccc3NC(=O)c3ccccc3Cl)CC2)c2ccccc21 | -68.6
57 | Cc1cccnc1NC(=S)NCc1ccco1 | -2.97
58 | CCOC(=O)N1CCN(C(=O)C(C)N(c2ccccc2)S(C)(=O)=O)CC1 (stereo not drawn) | 25.1
59 | Nc1cccnc1S(=O)(=O)c1cccc(C(F)(F)F)c1 | 5.59
60 | O=C(Nc1ccc(Cl)cc1)OC1CN2CCC1CC2 (stereo not drawn) | -40.6
61 | CC(C)(C)c1ccc(N2C(=N)SCC2=O)cc1 | -0.538
62 | O=C(c1ccc(COc2ccccc2Cl)o1)N1CCCC1 | -23.6
63 | CCN(CC)c1ccc(NC(=O)CCNS(=O)(=O)c2ccc3c(c2)CCC(=O)N3)c(C)c1 | 5.77
64 | CCOC(=O)c1ccc(NC(=S)N(CCN(C)C)Cc2cccs2)cc1 | -9.16
65 | Cc1ccc(NC(=O)Cn2nnc(-c3ccc4c(c3)OCO4)n2)cc1F | 11
66 | O=C(OCCN=C1NS(=O)(=O)c2ccccc21)C1CC(=O)N(c2ccc(Cl)cc2)C1 (stereo not drawn) | -7.04

Row | Compound | hERG current change (%, negative = inhibition) at 10uM [%]
67 | Cc1ccc(CSCC(=O)N/N=C/c2cccc(OC3CSC3)c2)cc1 | 11.4
68 | COc1cccc(-c2ccc(SCC(=O)NCCc3ccccc3)nn2)c1 | -41.7
69 | CCN(CC)CCCN(C(=O)c1cccc(C)c1)c1nc(-c2ccc(OC)cc2)cs1 | -78.2
70 | CC(=O)n1cc([C@@H]2C=C(C(=O)N3CCOCC3)O[C@H](OCc3ccc(CO)cc3)C2)c2ccccc21 | -74.8
71 | COc1cccc(C(=O)NCC2CCCN2S(=O)(=O)c2ccccc2)c1 (stereo not drawn) | 2.72
72 | COc1ccc(N2CC(C(=O)Nc3c4c(nn3-c3ccc(OC)cc3)CS(=O)(=O)C4)CC2=O)cc1 (stereo not drawn) | 21.4
73 | COc1ccc(Cn2nnnc2C(c2cc3cc(C)ccc3[nH]c2=O)N2CCOCC2)cc1 (stereo not drawn) | -50.2
74 | CN(C(=O)CO/N=C/c1ccc(OC(F)F)cc1)C1CCS(=O)(=O)C1 (stereo not drawn) | -59.2
75 | COc1ccc(NC(C)=O)cc1S(=O)(=O)N(C)Cc1c(C)nn(-c2ccccc2)c1C | -13
76 | Fc1ccc(NC(=S)N2CCCC2)cc1Cl | 8.95
77 | CCN(Cc1cc2ccccc2[nH]c1=O)C(=O)C1CCCCC1 | -13.3
78 | CCOc1ccc(/C=N/Nc2ccccc2)cc1 | 17.6
79 | CCOC(=O)c1sc(=S)n(-c2ccc(OC)cc2)c1C | -51.1
80 | O=C(CSc1n[nH]c(-c2ccncc2)n1)Nc1ccc(Br)cc1 | -2.1
81 | COc1ccc(OC)c(S(=O)(=O)NCC(c2ccc3c(c2)OCO3)N2CCOCC2)c1 (stereo not drawn) | -28.4
82 | CCOC(=O)/C(C#N)=C1\CCCN1CC(N)=S | 2.57
83 | CCOC(=O)C1CCN(C(=O)C(=O)Nc2ccc3nc4n(c(=O)c3c2)CCCCC4)CC1 | 1.99
84 | CCN(CC)CCNC(=O)c1cn(CC)c2ccc(S(=O)(=O)N(C)C)cc2c1=O | 11.1
85 | CC(=O)Oc1ccc2oc(C)c(C(=O)N3CCOCC3)c2c1 | -8.91
86 | CCOC(=O)N1CCc2c(sc(NC(=O)c3ccc(S(=O)(=O)N4CCCC4)cc3)c2C#N)C1 | 19.3
87 | COc1cccc(CN(CC(=O)NCc2ccccc2)S(=O)(=O)CCl)c1 | -16.8
